# Results reported in the supplement of paper PMC10849652.
# About 7,900 targets were measured; listed, in parts, are those with a hit and a random draw of the rest. About 0.6% of all pairs of compound and target were hits. Values without a mark were called inactive.
# Compound: CS(=O)(=O)c1ccc(-c2cnc(N)c(C(=O)Nc3ccccc3)n2)cc1
# Experiment: log2 fold change, soluble protein after heating vs DMSO (PISA); higher = thermal stabilisation; K562 cells, 10 uM, 30 min; active = over 0.2 and 3.5 SD of the protein, either way, in both replicates (recomputed)
# Procedure, shortened: (§1)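 Aliquots of K562 cells (2×10^6 cells/mL) treated with 10 μM compound for 30 min were heated for 3 min over 48°C-58°C. After pooling and extraction in PBS with 0.5% NP-40 at 4°C, soluble protein from a 21,000xg, 90 min spin was quantified by TMTpro 16plex LC-MS/MS with channel sums equalised. Thermal stability is expressed against control samples, from duplicates, as a log2 fold change.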
# UniProt P36406, sequence (P36406 whole entry, looked up): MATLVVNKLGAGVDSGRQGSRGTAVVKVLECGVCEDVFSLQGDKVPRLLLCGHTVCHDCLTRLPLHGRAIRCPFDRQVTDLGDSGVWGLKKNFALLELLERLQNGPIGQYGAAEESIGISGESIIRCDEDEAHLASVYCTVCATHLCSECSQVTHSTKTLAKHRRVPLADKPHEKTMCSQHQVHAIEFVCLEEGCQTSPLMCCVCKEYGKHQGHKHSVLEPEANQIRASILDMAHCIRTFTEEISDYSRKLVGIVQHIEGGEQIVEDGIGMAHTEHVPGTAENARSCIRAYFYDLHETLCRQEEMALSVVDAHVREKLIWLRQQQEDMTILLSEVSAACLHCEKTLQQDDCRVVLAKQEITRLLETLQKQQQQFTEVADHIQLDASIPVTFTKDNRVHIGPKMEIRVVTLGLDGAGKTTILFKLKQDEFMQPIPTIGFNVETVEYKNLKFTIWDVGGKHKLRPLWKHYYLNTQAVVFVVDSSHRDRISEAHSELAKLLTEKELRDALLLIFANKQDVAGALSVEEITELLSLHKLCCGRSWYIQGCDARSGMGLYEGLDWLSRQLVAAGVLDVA
# UniProt Q9Y5Z9, sequence (Q9Y5Z9 whole entry, looked up): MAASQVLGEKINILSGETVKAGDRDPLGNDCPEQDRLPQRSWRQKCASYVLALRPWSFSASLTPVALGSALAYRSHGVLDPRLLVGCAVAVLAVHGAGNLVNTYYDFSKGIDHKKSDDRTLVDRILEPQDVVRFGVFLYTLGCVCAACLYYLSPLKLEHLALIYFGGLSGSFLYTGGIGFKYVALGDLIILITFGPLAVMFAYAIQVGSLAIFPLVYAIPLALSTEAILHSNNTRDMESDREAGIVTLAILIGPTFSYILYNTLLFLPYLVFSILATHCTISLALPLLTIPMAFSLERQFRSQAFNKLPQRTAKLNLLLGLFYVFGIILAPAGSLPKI
# UniProt O60784, sequence (O60784 whole entry, looked up): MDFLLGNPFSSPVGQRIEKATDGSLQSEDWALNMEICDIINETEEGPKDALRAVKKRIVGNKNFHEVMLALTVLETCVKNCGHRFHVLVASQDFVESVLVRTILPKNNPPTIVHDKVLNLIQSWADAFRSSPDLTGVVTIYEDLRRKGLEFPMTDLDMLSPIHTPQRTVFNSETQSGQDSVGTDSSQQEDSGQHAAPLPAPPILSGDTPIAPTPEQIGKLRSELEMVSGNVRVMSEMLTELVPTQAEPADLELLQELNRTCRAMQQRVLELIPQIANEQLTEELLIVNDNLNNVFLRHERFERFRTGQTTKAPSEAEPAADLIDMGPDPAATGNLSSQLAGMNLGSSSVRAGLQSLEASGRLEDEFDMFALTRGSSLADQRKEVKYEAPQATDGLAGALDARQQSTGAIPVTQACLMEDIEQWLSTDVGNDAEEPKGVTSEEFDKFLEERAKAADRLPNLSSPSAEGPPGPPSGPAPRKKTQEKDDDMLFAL
# UniProt A6NIH7, sequence (A6NIH7 whole entry, looked up): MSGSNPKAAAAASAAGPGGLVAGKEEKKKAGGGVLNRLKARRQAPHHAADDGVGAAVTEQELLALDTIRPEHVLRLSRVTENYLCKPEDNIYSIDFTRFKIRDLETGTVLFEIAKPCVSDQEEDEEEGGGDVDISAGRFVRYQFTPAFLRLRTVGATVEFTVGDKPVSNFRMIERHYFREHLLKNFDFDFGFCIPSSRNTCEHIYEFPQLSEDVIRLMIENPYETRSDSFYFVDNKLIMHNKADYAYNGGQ
# UniProt Q86TN4, sequence (Q86TN4 whole entry, looked up): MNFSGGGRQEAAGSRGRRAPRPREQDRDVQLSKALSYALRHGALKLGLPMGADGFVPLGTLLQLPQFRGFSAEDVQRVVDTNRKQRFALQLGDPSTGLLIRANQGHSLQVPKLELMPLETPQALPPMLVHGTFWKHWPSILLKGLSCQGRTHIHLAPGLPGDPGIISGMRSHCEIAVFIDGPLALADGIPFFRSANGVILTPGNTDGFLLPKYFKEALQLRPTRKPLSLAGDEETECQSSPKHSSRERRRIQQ
# UniProt Q9BQB6, sequence (Q9BQB6 whole entry, looked up): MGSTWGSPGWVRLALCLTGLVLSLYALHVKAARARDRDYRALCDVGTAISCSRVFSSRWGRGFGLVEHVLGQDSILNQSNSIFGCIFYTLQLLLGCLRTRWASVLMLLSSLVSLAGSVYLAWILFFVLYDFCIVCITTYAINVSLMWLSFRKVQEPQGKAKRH
# UniProt Q96DX7, sequence (Q96DX7 whole entry, looked up): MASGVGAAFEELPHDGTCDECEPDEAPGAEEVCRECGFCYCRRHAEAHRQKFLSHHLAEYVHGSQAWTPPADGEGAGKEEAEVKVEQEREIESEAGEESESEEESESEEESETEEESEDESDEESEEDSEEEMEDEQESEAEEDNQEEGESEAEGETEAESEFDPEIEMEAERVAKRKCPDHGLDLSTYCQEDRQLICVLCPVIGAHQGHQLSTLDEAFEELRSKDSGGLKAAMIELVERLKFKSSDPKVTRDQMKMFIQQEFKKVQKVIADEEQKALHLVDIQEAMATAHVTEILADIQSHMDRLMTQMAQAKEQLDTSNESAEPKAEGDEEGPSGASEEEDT
# UniProt Q9NX01, sequence (Q9NX01 whole entry, looked up): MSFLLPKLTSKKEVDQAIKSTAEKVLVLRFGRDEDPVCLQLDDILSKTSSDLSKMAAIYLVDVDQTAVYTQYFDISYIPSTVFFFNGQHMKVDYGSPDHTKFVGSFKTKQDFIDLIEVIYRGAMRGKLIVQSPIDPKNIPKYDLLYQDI
# UniProt O00124, sequence (O00124 whole entry, looked up): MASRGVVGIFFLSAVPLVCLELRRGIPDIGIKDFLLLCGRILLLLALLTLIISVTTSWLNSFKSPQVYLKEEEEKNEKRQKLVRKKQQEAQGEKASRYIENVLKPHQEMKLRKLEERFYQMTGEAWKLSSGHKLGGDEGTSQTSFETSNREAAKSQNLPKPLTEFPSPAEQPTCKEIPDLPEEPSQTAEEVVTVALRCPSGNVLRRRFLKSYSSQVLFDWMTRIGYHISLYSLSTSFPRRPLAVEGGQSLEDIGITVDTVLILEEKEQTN
# UniProt O95857, sequence (O95857 whole entry, looked up): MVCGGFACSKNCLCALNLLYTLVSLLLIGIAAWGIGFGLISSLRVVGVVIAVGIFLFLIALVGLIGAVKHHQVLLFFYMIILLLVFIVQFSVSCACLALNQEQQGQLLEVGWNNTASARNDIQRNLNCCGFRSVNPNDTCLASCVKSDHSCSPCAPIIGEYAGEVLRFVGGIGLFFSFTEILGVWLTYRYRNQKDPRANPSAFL
# UniProt Q15906, sequence (Q15906 whole entry, looked up): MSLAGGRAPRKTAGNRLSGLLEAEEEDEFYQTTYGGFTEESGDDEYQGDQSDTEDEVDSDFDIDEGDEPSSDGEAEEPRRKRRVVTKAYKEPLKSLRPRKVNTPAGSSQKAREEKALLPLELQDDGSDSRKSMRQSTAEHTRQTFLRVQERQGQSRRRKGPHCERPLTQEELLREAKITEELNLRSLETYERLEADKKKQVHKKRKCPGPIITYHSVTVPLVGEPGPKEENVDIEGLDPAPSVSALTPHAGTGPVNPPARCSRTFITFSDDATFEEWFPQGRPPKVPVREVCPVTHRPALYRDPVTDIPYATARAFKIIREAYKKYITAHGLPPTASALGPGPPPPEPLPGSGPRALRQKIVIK
# UniProt Q8IWA0, sequence (Q8IWA0 whole entry, looked up): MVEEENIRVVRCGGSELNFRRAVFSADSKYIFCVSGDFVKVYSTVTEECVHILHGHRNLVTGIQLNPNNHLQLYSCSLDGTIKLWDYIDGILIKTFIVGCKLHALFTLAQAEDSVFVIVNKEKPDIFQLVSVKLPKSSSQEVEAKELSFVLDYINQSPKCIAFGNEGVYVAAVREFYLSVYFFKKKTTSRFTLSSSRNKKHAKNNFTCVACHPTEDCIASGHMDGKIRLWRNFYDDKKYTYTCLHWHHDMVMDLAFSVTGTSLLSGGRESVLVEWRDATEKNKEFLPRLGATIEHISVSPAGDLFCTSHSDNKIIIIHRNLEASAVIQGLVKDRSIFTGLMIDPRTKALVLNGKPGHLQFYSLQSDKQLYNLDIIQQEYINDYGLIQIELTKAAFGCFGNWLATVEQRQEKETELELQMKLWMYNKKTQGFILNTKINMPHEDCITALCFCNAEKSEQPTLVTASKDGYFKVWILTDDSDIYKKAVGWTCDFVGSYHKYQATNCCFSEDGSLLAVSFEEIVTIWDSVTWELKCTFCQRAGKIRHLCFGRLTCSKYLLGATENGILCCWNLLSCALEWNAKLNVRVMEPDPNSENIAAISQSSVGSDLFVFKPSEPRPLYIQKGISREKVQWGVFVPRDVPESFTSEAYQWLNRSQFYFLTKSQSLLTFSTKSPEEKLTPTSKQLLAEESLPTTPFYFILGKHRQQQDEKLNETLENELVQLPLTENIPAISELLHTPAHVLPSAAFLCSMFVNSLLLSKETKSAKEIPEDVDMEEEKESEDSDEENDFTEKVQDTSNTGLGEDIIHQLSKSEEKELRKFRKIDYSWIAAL
# UniProt Q8NE00, sequence (Q8NE00 whole entry, looked up): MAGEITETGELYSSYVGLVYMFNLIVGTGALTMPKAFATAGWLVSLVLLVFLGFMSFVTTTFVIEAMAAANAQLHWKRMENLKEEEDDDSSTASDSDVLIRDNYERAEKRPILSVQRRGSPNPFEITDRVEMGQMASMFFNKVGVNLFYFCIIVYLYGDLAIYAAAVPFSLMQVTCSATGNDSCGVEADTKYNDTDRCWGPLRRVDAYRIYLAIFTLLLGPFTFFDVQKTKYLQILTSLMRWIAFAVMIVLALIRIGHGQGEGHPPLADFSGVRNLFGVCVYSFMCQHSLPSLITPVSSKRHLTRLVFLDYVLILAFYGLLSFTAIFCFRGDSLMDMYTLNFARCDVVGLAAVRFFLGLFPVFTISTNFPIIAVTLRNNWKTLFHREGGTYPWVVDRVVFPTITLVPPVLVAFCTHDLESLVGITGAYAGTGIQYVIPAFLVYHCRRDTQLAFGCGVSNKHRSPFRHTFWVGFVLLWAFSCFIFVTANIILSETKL
# UniProt P51668, sequence (P51668 whole entry, looked up): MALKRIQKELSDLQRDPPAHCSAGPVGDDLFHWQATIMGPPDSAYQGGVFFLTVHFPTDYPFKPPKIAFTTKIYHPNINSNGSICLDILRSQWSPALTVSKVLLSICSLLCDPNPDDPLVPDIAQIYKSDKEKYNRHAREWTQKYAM
row,Target,log2 fold change
1,TOM1 (UniProt O60784),-0.04
2,TMEM268 isoform 3 (UniProt Q5VZI3),-0.146
3,VKORC1 (UniProt Q9BQB6),0.012
4,UNC119B (UniProt A6NIH7),0.026
5,WDR4 isoform 3 (UniProt P57081),0.074
6,UBE2D1 (UniProt P51668),0.062
7,VDAC1 (UniProt C9JI87),0.017
8,TXNRD1 isoform 7 (UniProt Q16881),0.075
9,TMEM8A (UniProt Q9HCN3),0.425
10,UBE2J2 isoform 3 (UniProt Q8N2K1),0.252
11,VPS72 isoform 2 (UniProt Q15906),-0.041
12,UBXN8 (UniProt O00124),0.054
13,WARS1 (UniProt G3V277),-0.009
14,TXNL4B (UniProt Q9NX01),0.22
15,TSPAN13 (UniProt O95857),-0.055
16,UBIAD1 (UniProt Q9Y5Z9),0.107
17,UFM1 isoform 2 (UniProt P61960),-0.009
18,TRIM44 (UniProt Q96DX7),0.013
19,WARS1 (UniProt G3V5U1),0.092
20,TUBA4A (UniProt C9JJQ8),0.009
21,TRIM23 (UniProt P36406),0.143
22,XIAP (UniProt P98170),0.125
23,TMEM219 (UniProt Q86XT9),0.049
24,TRIM5 (UniProt Q9C035),-0.032
25,TRPT1 isoform 4 (UniProt Q86TN4),-0.176
26,ULBP1 (UniProt Q9BZM6),0.188

# Compound: C[C@@H](Oc1cc(-c2cnn(C3CCNCC3)c2)cnc1N)c1c(Cl)ccc(F)c1Cl [crizotinib]
# Experiment: as above
# Procedure, shortened: as §1
row,Target,log2 fold change
1,TOM1 (UniProt O60784),-0.054
2,VKORC1 (UniProt Q9BQB6),0.494 (active)
3,UNC119B (UniProt A6NIH7),-0.08
4,U2AF1L5 (UniProt P0DN76),-0.105
5,TMEM104 (UniProt Q8NE00),-0.145
6,WDR75 (UniProt Q8IWA0),-0.07
7,WARS1 (UniProt G3V277),-0.001
8,TXNL4B (UniProt Q9NX01),0.309
9,UBIAD1 (UniProt Q9Y5Z9),0.024
10,TRIM44 (UniProt Q96DX7),0.083
11,WARS1 (UniProt G3V5U1),0.09
12,XAB2 (UniProt Q9HCS7),-0.69 (active)
13,TUBA4A (UniProt C9JJQ8),-0.019
14,VWA3B isoform 6 (UniProt Q502W6),-0.012
15,TRIM23 (UniProt P36406),0.152
16,TRPT1 isoform 4 (UniProt Q86TN4),-0.011
